Holding throughout (assay): NCI-60 one-dose screen, 48 h (100 = growth as untreated, 0 = no growth, -100 = all killed)
Common to all, as to settings: 10 µM unless noted

For test [1], the system named is SK-MEL-2 melanoma.
Test [2] relates to EKVX NSCLC.
Test [3] has as its system SN12C renal.
Test [4] concerns UO-31 renal.
The test system of test [5] is TK-10 renal.
Test [6] deals with ACHN renal.
The subject of test [7] is CAKI-1 renal.
Test [8] has as its system A498 renal.
Test [9] relates to CCRF-CEM leukemia.
In test [10] the test system is MOLT-4 leukemia.
The subject of test [11] is SR leukemia.
Test [12] has as its system RPMI-8226 leukemia.
Test [13] has as its system OVCAR-8 ovarian.
Test [14] relates to OVCAR-5 ovarian.
Test [15] deals with OVCAR-4 ovarian.
Test [16] has as its system SK-OV-3 ovarian.
The subject of test [17] is IGROV1 ovarian.
Test [18] concerns OVCAR-3 ovarian.
Test [19] relates to HS 578T breast.
In test [20] the test system is NCI/ADR-RES ovarian.

Experimental findings from PubChem BioAssay (NCI) are described below.

This is part of a sample that, as a whole, favours compounds with a hit. Of some 83,000 tested, about 20% had one in any assay.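 Growth was measured after 48 h exposure to one concentration of compound in 96-well plates. Values under 10 count as active.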 Values without a mark were called inactive. Calls of active or inactive are those of the source.

Turning to `O=C(N(c1ccccc1)c1ccccc1)n1ccc2nc(Cl)nc(Cl)c21`, the growth in test [1] is 58.6%; in [2], 63.3%; in test [3], 53.8%; in [4] it was 57.1%; in [5], 73.7%; in [6], 65.2%. For the same compound, the growth in test [7] is 53.4%; in test [8], 81%; in test [9] it was 16%; in [10] it was 37.1%; in test [11], 54.4%; in test [12] it was 16.1%. Besides, the growth in test [13] was 63.2%; in test [14] it was 64.2%; in [15], 63.3%; in test [16], 49.7%; in test [17] it was 68.5%; in test [18] it was 30%. Further, the growth in test [19] was 42.2%; in test [20] it was 35.8%.
As for `CN(C)S(=O)(=O)c1cccc(-c2nc3sc4c(c3c(=O)[nH]2)CCCC4)c1`, the growth is 36.9% in test [1]; 56.1% in [2]; 28.3% in [3]; 29.6% in test [4]; -20.5% (active) in test [5]; 96.5% in [6]. The growth in [7] was 65.5%; in test [8] it was -29.8% (active); in test [9], 35.5%; in test [10], 56.9%; in test [11], -48.6% (active); in test [12], 23.9%. The growth in test [13] is 13.4%; in [14], 23.3%; in test [15] it was -56.4% (active); in test [16], 7.06% (active); in test [17] it was 32.1%; in [18] it was 19.5%. In addition, the growth was -4.53% (active) in [19] and 29.5% in [20].
In the case of `COC(=O)c1ccc2oc(NC(=O)c3ccc(Nc4ccc([N+](=O)[O-])cc4C)c([N+](=O)[O-])c3)nc2c1`, the growth in test [1] was 101%; in test [2], 79.9%; in test [3], 97.2%; in test [4], 90.7%; in test [5] it was 100%; in test [6], 104%. In addition, the growth in test [7] is 89.5%; in test [8] it was 108%; in test [9], 107%; in test [10] it was 105%; in test [11], 111%; in test [12], 108%. Also, the growth in [13] is 104%; in test [14], 109%; in test [15], 100%; in test [16], 102%; in test [17] it was 104%; in [18], 105%. For the same compound, the growth in [19] was 93.2%; in [20], 106%.
Regarding `CCOc1cc2ncc(C#N)c(Nc3ccc(OCc4cccc(F)c4)c(Cl)c3)c2cc1NC(=O)CCCCC1CCSS1` (stereo not given), the growth is 94.3% in test [1]; 78.5% in test [2]; 88.6% in [3]; 55.8% in test [4]; 92.2% in test [5]; 91.3% in [6]. Also, the growth in test [7] is 72%; in test [8], 70.1%; in test [9] it was 78.9%; in [10], 78.5%; in test [11] it was 92.4%; in test [12] it was 78.6%. For the same compound, the growth in test [13] is 91%; in [14], 111%; in [15], 99.6%; in [16], 83.7%; in test [17], 82.2%; in test [18] it was 102%. Moreover, the growth in [19] is 91.3%; in test [20], 101%.
In the case of `Cc1cc(C)nc(SC2=C(Nc3cccc(Cl)c3)C(=O)N(Cc3ccccc3)C2=O)n1`, the growth in test [1] was 75.9% [30 µM]; in [2], 56% [30 µM]; in [3], 71.9% [30 µM]; in test [4], 34% [30 µM]; in test [5] it was 97.2% [30 µM]; in test [6], 68.2% [30 µM]. Further, the growth in [7] was 66% [30 µM]; in test [8], 67.2% [30 µM]; in test [9], 26.2% [30 µM]; in test [10], 7.17% [30 µM] (active); in test [11] it was 28.8% [30 µM]; in [12], 23.3% [30 µM]. For the same compound, the growth is 52.5% [30 µM] in test [13]; 107% [30 µM] in test [14]; 61.9% [30 µM] in test [15]; 113% [30 µM] in test [16]; 43.3% [30 µM] in test [17]; 68.6% [30 µM] in [18]. The growth was 97.8% [30 µM] in test [19] and 55.5% [30 µM] in [20].
Take `CNc1ccc(-c2cc(=O)oc3ccc(Cl)cc23)cc1`: the growth is 33.7% in [1]; 40.1% in test [2]; 29.9% in test [3]; 47.7% in test [4]; 50% in test [5]; 37% in test [6]. Besides, the growth in test [7] was 34.4%; in test [8], -3.47% (active); in test [9] it was 14.4%; in [10] it was 11.3%; in [11] it was 9.27% (active); in test [12] it was 18.7%. Also, the growth in test [13] was 16.6%; in test [14], 55.6%; in test [15] it was 62.6%; in test [16] it was 9.16% (active); in test [17], 50.1%; in test [18], 9.85% (active). In addition, the growth in test [19] was 16%; in [20], 12.4%.
Turning to `Cc1cc(C)nc(SC2=C(Nc3ccc(C)c(Cl)c3)C(=O)N(Cc3ccccc3)C2=O)n1`, the growth in test [1] is 85.3% [30 µM]; in test [2], 52.7% [30 µM]; in test [3] it was 66.9% [30 µM]; in test [4], 16.7% [30 µM]; in test [5] it was 84.8% [30 µM]; in [6], 81% [30 µM]. Moreover, the growth in [7] is 54.3% [30 µM]; in test [8], 69.5% [30 µM]; in test [9], 35.3% [30 µM]; in test [10], 7.47% [30 µM] (active); in test [11], 25.4% [30 µM]; in test [12], 7.62% [30 µM] (active). In addition, the growth in [13] is 45.3% [30 µM]; in [14], 103% [30 µM]; in test [15], 58.2% [30 µM]; in test [16], 99% [30 µM]; in test [17], 45.1% [30 µM]; in test [18], 69% [30 µM]. The results for the growth in test [19] and in [20] were 72.1% [30 µM] and 62.8% [30 µM], respectively.
